“And” between values parts separate entries of the source, which are not always exact repeats. Equal entries are not always repeated. Records with an inconclusive call do not appear. A call without a number means that no potency is given here. The source made the active and inactive calls. The call rests on the fitted dose curve; in most records, active means well fitted cell-killing curve with a large enough effect in the repeat runs; inconclusive means weak or mixed curves, or effect the other way; inactive means no such curve, though single readings can be large or run the other way.
Assay: qHTS assay for identifying genotoxic compounds that show differential cytotoxicity against isogenic chicken DT40 cell lines with known DNA damage response pathways - Rev3 mutant cell line (AID 743014); further: nearly all actives have a fitted effect of over 55% in size
Conditions: chicken DT40 Rev3-/- viability, CellTiter-Glo, 40 h; series mostly up to 68.4 µM
Text: National Center for Advancing Translational Sciences [NCATS]
NIH Chemical Genomics Center [NCGC]
U.S. Environmental Protection Agency [EPA]
National Institutes of Environmental Health Sciences [NIEHS]
National Toxicology Program [NTP]
U.S. Food and Drug Administration [FDA]
DNA repair pathways play a critical role in cellular homeostasis by repairing DNA damage induced by endogenous processes and xenobiotics. Isogenic chicken DT40 cell lines deficient in different DNA repair pathways can be used to identify genotoxic compounds and aid in characterizing the nature of the DNA damage induced. Two DNA repair-deficient cell lines with disrupted genes, Rad54/Ku70 or Rev3, were used to screen the Tox21 10K compound library. Possible genotoxicity was based on the presence of a significant increase in cytotoxicity in one or more of the DNA repair-deficient cell lines compared to that observed in the parental DNA repair-proficient cell line. CellTiter Glo viability assay (Promega, Madison, WI) was used to measure cell viability in these cells after compound treatment. This assay includes the data from the Rev3 mutant cell line.
Tox21 Assay Protocol Summary:
300 DT40 mutant cells in 5 uL/well were dispensed into white, solid-bottom 1536-well plates using a Multidrop Combi (ThermoFisher Scientific, Waltham, MA) dispenser. After the assay plates were incubated at 37 C/5% CO2 for approximately 0.5 hour, 23 nL of compounds dissolved in DMSO, positive controls or DMSO only was transferred into the assay plate by a pintool work station (Kalypsys, San Diego, CA). The assay plates were incubated at 37 C/5% CO2 for 40 hours. After 5 uL per well of CellTiter-Glo reagent was added into each well of the assay plates, the plates were incubated for 30 min at room temperature and the luminescence intensity of the plates was measured using a ViewLux (PerkinElmer, Shelton, CT) plate reader.
Potency means the concentration at half of the fitted maximal effect.

Row | SMILES | Potency
1 | C=CCc1cc(OC)c2c(c1)OCO2 | inactive
2 | CCC(C(N)=O)N1CCCC1=O (stereo not given) | inactive
3 | CCc1cc(OC)c(C[C@H](C)N)cc1OC | 71.5 µM (active)
4 | C[C@H]1CCCC(=O)CCC/C=C/c2cc(O)cc(O)c2C(=O)O1 | 16.6 µM (active) and 22.4 µM (active)
5 | O=C(O)CBr | inactive
6 | CNC(=O)Oc1ccccc1C(C)C | inactive
7 | COc1cccc([C@@]2(O)CCCC[C@@H]2CN(C)C)c1 | inactive
8 | COC(=O)c1ccc(CBr)cc1 | inactive
9 | CCCCS(=O)(=O)Cl | inactive
10 | CN(CCO)CCO | inactive
11 | CCCC[N+](=O)[O-] | inactive
12 | CN=CNc1ccc(C)cc1C | inactive
13 | C#CC(C)(C)O | inactive
14 | Cc1cccc2sc3nncn3c12 | inactive
15 | O=C/C=C/c1ccco1 | inactive
16 | CCN[C@H](C)Cc1cccc(C(F)(F)F)c1 | 30.5 µM (active)
17 | CCOC(=O)COc1ccc(Cl)cc1Cl | inactive
18 | CCC1(c2ccccc2)C(=O)N(COC)C(=O)N(COC)C1=O | inactive
19 | C[C@]12C=CC(=O)C=C1CC[C@@H]1[C@@H]2CC[C@@]2(C)[C@H]1CC[C@]2(C)O | 11.9 µM (active)
20 | C/C(=N\NC(=O)Nc1cc(F)cc(F)c1)c1ncccc1C(=O)O | inactive

Row | SMILES | Potency
21 | C#CCOC(=O)/C=C(C)/C=C/CC(C)CCCC(C)C (stereo not given) | inactive
22 | O=C(O)C(Br)(Br)Br | inactive
23 | ClCCCCl | inactive
24 | CC(C)c1ccc(O)cc1 | inactive
25 | CCOC(=O)C(Cl)Cc1cc(-n2nc(C)n(C(F)F)c2=O)c(F)cc1Cl (stereo not given) | 61.1 µM (active)
26 | O=P(O)(O)CN(CP(=O)(O)O)CP(=O)(O)O | inactive
27 | CCCCCCCC(=O)Cl | inactive
28 | CCC(C)(C#N)N=NC(C)(C#N)CC (stereo not given) | inactive
29 | O=C(Cl)C(Cl)(Cl)Cl | inactive
30 | BrCC1CO1 (stereo not given) | 61.4 µM (active)
31 | NCCOS(=O)(=O)O | inactive
32 | Oc1ccc(Cc2ccc(O)cc2)cc1 | inactive
33 | OCC(Cl)CCl (stereo not given) | inactive
34 | CCN[C@@H](C)Cc1cccc(C(F)(F)F)c1 | 16.9 µM (active)
35 | CN(C)CCc1c[nH]c2cccc(OP(=O)(O)O)c12 | inactive
36 | CS(=O)(=O)Cl | inactive
37 | ClC1=C(Cl)C2(Cl)C(CBr)CC1(Cl)C2(Cl)Cl (stereo not given) | 27.3 µM (active)
38 | C=C(Cl)CSC(=S)N(CC)CC | 66.8 µM (active)
39 | CCCCCCCCSC(=O)Oc1cc(Cl)nnc1-c1ccccc1 | 54.5 µM (active)
40 | CCOC(=O)NC(C)(C)Cc1ccc(Cl)cc1 | inactive

— PubChem BioAssay (Tox21)
